The results in this text go back to PubChem BioAssay AID743279 (National Center for Advancing Translational Sciences (NCATS), 2014).

Hit rate of the full screen: of about 360,000 compounds, about 17,000 (4.7%) were called active. Roughly 5% stayed inconclusive and do not appear here. This is one part of a sample in which actives are shown more often than they occur. A number with no mark means an inactive call. No stated cut-off is given here; in the data, active means activity change below about -50%; inconclusive means mostly about -30% to -49%; inactive means weaker than that.
On the % scale 0 is the no-effect control and ±100 the full control effect.

The assay in a line: qHTS for Inhibitors of Inflammasome Signaling: IL-1-beta AlphaLISA Primary Screen. As to conditions: THP-1 LPS/ATP IL-1B secretion, 16 h; at 57.5 µM, active compounds read low. The source says:
Inflammasomes are a set of intracellular multi-protein complexes that enable autocatalytic activation of inflammatory caspases and drive the innate immune response to counter harmful agents. […] A qHTS assay, based on AlphaLISA technology, was developed to screen the Molecular Libraries Small Molecule Repository (MLSMR) to look for novel inflammasome inhibitors. The assay detects IL-1B using AlphaLISA anti-IL-1B acceptor and donor beads. A decreased emission signal, indicating reduced IL-1B secretion, is the desired outcome for this assay. NIH Chemical Genomics Center [NCGC] NIH Molecular Libraries Probe Centers Network [MLPCN] MLPCN Grant: MH095513 Assay Provider: Shyam Biswal Ph.D., Johns Hopkins University Immunity. 2012 Jul 27;37(1):85-95. PMID: 22819042 [2] Curr Pharm Des. 2012;18(16):2320-8. PMID: 22390695
Three microliters containing 3000 THP-1 cells were dispensed into the wells of solid, white, tissue culture treated Greiner 1,536-well plates. Library compounds and positive control, Glyburide, were pin-transferred (23 nL) by a Kalypsys pin-tool equipped with a 1,536-pin array, resulting in final compound concentration ranges of 2.5 nM to 57.5 uM. After 1 hr of cell culture incubation (37 °C, 5% CO2), 1 microL of 1 microg/mL lipopolysaccharide (250 ng/mL, final) and 5 mM ATP (1.25 mM, final) were added to stimulate the cells. After 16 hr of cell culture incubation with the compounds, 1.5 uL of anti-IL-1B acceptor beads (6 ug/mL, final) and biotinylated antibody (0.6 nM, final) were added to the plate, followed by a 1 hr incubation at ambient temperature. To detect the secreted IL-1B, 1.5 uL of AlphaLISA SA-Donor beads (24 ug/mL, final) were added, followed by 30 min of incubation in the dark at ambient temperature. The AlphaLISA signal was read by a PerkinElmer EnVision plate reader with an ultrasensitive luminescence detector and 1536 Plate HTS AlphaScreen aperture (excitation of 680nm and emission of 615nm).
A general note: In qHTS, concentration-response curves come from the screen itself.
Consider `CCOc1ccc(/C=N/OCC(=O)NCc2cccs2)cc1`, for which the activity change is -0.513%.
The result for `COc1ccc(-c2csc3ncnc(N4CCN(S(=O)(=O)c5cccc(F)c5)CC4)c23)cc1` reads -1.57%; that for `N#Cc1ccc(OCC(=O)NC(=O)NC2CCS(=O)(=O)C2)cc1` (stereo not drawn), -12.4%.
The result for `CC(=O)Nc1cccc(-c2cc(NC(C)=O)c3ncc(-c4ccccc4)n3c2)c1` reads 12.6%; that for `CCNC(=S)Nc1ccc2c(c1)c(=O)n(C)n2Cc1ccc(Cl)cc1`, -17.7%; that for `Cc1ccccc1NC(=O)Cc1nc(COC(=O)c2ccc(C(F)(F)F)cc2)cs1`, -4.36%.
As for `Cn1c(Nc2cccc(Cl)c2)nc2ccccc21`, the activity change was -6.01%.
Take `O=S(=O)(c1ccc(F)cc1)N1CCN=C1SCc1cccc(F)c1`: the activity change was 12.9%.
The result for `CN1CCN(C(=O)c2ccccc2NC(=O)COc2ccccc2Cl)CC1` reads 7.63%.
As to `Cc1ccc(S(=O)(=O)c2c[nH]c3ccc(Cl)cc3c2=O)cc1`, the activity change was -2.27%.
Regarding `CC(C)(C)C(=O)NNC(=O)c1ccc(Oc2cc(Cl)cc(Cl)c2)o1`, the activity change was 6.58%.
The result for `CCCNC(=O)CSc1nc(Cc2ccccc2)nc2ccccc12` reads -58.7% (active).
Regarding `Brc1ccc2nc(-c3ccccc3)c(Cc3ccccc3)n2c1`, the activity change was 28.2%.
`O=C(NNc1c2ccccc2nc2ccccc12)c1cc2ccccc2cc1O`: the activity change was -60.2% (active).
`Cc1ccccc1N1CCN(Cc2nc(Cc3ccccc3F)no2)CC1`: the activity change is 15.1%.
For the molecule `O=C(Nc1ccncc1)c1ccc(Cl)c([N+](=O)[O-])c1`, the activity change was -64.8% (active).
The figure for `NC(=S)NN=C1CCCC(C(F)(F)F)C1` (stereo not drawn) is 4.88%; for `O=C(NCCCN1CCOCC1)c1ccc([N+](=O)[O-])cc1[N+](=O)[O-]` it is 47.3%.
Regarding `CC[C@]1(c2ccccc2OC)C(=O)N(C(=O)OC)N1C(=O)OC`, the activity change was -76.7% (active).
The result for `O=C(COc1ccc(F)cc1)N(CC1=CCS(=O)(=O)C1)c1ccccc1` reads 0.865%; that for `CN(C)C(=O)c1nc2ccc(Cl)cn2c1CNCc1cccc(OC(F)(F)F)c1`, 32.2%; that for `NNC(=O)COc1ccc(C2SCCS2)cc1`, 15.3%.
`COc1ccc(-c2oc3ncnc(NCCCO)c3c2-c2ccc(OC)cc2)cc1`: the activity change was -68.8% (active).
Turning to `Cc1cc2c(cc1C)NC1(C[C@H]3CCC(=O)N4CC[C@@H](C1)[C@@H]34)C(=NC(C)(C)CC(C)(C)C)N2` (stereo partly drawn), the activity change is 1.01%.
The result for `CC(C)C(=O)Nc1ccc(C(=O)NNC(=O)c2cccs2)cc1` reads 7.36%; that for `C=CC[C@@H](Cc1ccc(F)cc1)C(=O)OC[C@H]1CCCN1C(=O)[C@H](CC=C)CC(=O)N(CCO)Cc1ccccc1`, -21.2%.
The result for `Cn1c(=O)[nH]c(=O)c2c1nc(NCCCn1ccnc1)n2Cc1cccc(Br)c1` reads 58.2%; that for `CCN1/C(=C\c2ccc3ccccc3[n+]2CC)Sc2cc(C)ccc21`, -99.7% (active).
As to `O=C(Nc1cccc(Br)c1)c1ccc2snnc2c1`, the activity change was -14.1%.
For the molecule `Nn1c(SCC(=O)Nc2nccs2)nncc1=O`, the activity change is 9.24%.
As to `O=C(C1CC1)N1N=C2CCCCC2C1(O)C(F)(F)F` (stereo not drawn), the activity change is -13%.
The figure for `COc1ccc2c(CC(=O)OCC(=O)NC(N)=O)coc2c1` is 0%; for `O=C(NCc1cccnc1)C(=O)Nc1nc(-c2ccccc2)cs1` it is 17.3%.
Regarding `C=CCC[C@H](Cc1ccc(F)cc1)C(=O)OC[C@H](C)NC(=O)[C@H](CC=C)CC(=O)N(CCO)Cc1ccccc1`, the activity change was -17.2%.
With `CC1Cc2ccccc2N1S(=O)(=O)c1cccc(C(=O)NCC(c2ccco2)N2CCCC2)c1` (stereo not drawn), the activity change was -6.87%.
For the molecule `CC1(C(=O)Nc2ccccc2Br)CCN1C(=O)CC1CC1` (stereo not drawn), the activity change was 13.2%.
On to `CCN1CCN(C(=O)CN(C)S(=O)(=O)c2ccc(OC)cc2)CC1`, for which the activity change was -5.95%.
In the case of `Fc1cnc(N2CCOCC2)nc1NCc1ccccc1`, the activity change was 38.4%.
As to `COc1ccc(/C=C2/C(=O)N(c3ccccc3)N=C2C)c(OC)c1`, the activity change was -9.74%.
In the case of `COc1ccc(CNC(=O)COC(=O)c2sccc2C)cc1OC`, the activity change is 12.1%.
The figure for `COc1ccccc1-n1c(C)nc2cc(C(=O)NCc3ccc4c(c3)OCO4)ccc21` is -65.9% (active); for `CCNC(=O)c1cc2c(c(-c3cccc(-c4cncnc4)c3)n1)[C@H](CCO)N(C(C)=O)C2` it is 42.5%; for `Cc1ccc(C(=O)Nc2c(C#N)c(C)c(C)n2Cc2ccccc2)cc1` it is -11.6%.
